11 sequences from paper PMC8384837, “Expanding the binding specificity for RNA recognition by a PUF domain” can be followed below.

What all share (test): yeast three-hybrid, YBZ-1, SC-Leu-His + 0.5 mM 3-AT, 4 days
Common to all, as to conditions: tags: N-Gal4 AD-HA kept; label: inside an RPR1-promoter hybrid RNA with tandem MS2 sites; ssRNA

Assay [1] has as its target PUM1 PUF domain R4-GMC (Homo sapiens, UniProt Q14671 828-1176, N971G;H972M;Q975C). Put shortly:
(§1)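 Matching RNA elements and Pumilio-1 PUF domain libraries, randomized at the three base-contacting residues of every repeat, were co-expressed from a centromeric plasmid in strain YBZ-1 (LexA–MS2 coat fusion, HIS3 reporter). The repeat regions were PCR-amplified and Illumina-sequenced from cells grown four days on SC-Leu (input) or SC-Leu-His + 0.5 mM 3-AT (selection). The interaction score is the log change in variant frequency from input to selection. It is computed in log2, with a pseudocount of 1 for absent variants.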

For assay [2], the target named is PUM1 PUF domain R8-RHL (Homo sapiens, UniProt Q14671 828-1176, N1122R;Y1123H;Q1126L). In outline: as §1
Assay [3] has as its target PUM1 PUF domain R8-PWL (Homo sapiens, UniProt Q14671 828-1176, N1122P;Y1123W;Q1126L). Put shortly:
as §1

In assay [4] the target is T1, PUM1 PUF domain R6-VYE (Homo sapiens, UniProt Q14671 828-1176, N1043V;Q1047E).
T1 sequence: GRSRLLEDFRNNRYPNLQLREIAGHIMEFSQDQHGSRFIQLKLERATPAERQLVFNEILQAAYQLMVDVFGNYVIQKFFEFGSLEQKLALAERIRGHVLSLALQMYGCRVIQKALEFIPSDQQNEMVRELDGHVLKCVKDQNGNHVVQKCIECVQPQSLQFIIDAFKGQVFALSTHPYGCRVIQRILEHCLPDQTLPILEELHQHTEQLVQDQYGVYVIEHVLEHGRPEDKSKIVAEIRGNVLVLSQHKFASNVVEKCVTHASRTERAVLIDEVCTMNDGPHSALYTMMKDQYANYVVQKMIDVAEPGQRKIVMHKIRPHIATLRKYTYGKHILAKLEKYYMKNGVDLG
In outline:
as §1

The target of assay [5] is PUM1 PUF domain R5-KRC (Homo sapiens, UniProt Q14671 828-1176, C1007K;Q1011C). Put shortly:
as §1

Assay [6] concerns the target PUM1 PUF domain R7-LYG (Homo sapiens, UniProt Q14671 828-1176, S1079L;N1080Y;E1083G). Put shortly:
as §1

Assay [7] has as its target PUM1 PUF domain R3-KPS (Homo sapiens, UniProt Q14671 828-1176, C935K;R936P;Q939S). Put shortly:
as §1

Assay [8] deals with PUM1 PUF domain R3-YRQ (Homo sapiens, UniProt Q14671 828-1176, C935Y). In outline:
as §1

Assay [9] has as its target PUM1 PUF domain R3-FCL (Homo sapiens, UniProt Q14671 828-1176, C935F;R936C;Q939L). In outline: as §1
The target in assay [10] is PUM1 PUF domain R5-WWW (Homo sapiens, UniProt Q14671 828-1176, C1007W;R1008W;Q1011W). In outline: as §1

PUM1 PUF domain R5-KRC, sequence (Q14671 828-1176 C1007K/Q1011C): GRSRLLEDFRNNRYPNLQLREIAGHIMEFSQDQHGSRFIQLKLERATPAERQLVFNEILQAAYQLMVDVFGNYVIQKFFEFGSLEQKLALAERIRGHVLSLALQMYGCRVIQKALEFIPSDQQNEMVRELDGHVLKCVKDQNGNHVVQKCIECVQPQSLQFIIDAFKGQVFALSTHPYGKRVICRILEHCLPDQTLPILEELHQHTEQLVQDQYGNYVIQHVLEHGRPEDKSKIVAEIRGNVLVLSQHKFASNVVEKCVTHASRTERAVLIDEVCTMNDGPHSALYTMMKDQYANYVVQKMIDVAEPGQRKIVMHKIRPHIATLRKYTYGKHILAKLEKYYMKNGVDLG

With “GGCUAGAACUAGUGGAUCCCCCGGCGCCCGGCGGCUCGAGCCCGGGUAAGUGUAUAUAGUCUGCAUGCCGCCGGGCGCCAUGCCUGCAGGUCGACUCUAGAAAACAUG”, the binding signal in assay [1] is 3.12 log2 enrichment (interaction score).
Regarding “GGCUAGAACUAGUGGAUCCCCCGGCGCCCGGCGGCUCGAGCCCGGGUAAGCGUAAAUAGUCUGCAUGCCGCCGGGCGCCAUGCCUGCAGGUCGACUCUAGAAAACAUG”, the binding signal in [2] is 5.48 log2 enrichment (interaction score); in assay [3], 3.61 log2 enrichment (interaction score).
Consider “GGCUAGAACUAGUGGAUCCCCCGGCGCCCGGCGGCUCGAGCCCGGGUAAGUGGAAAUAGUCUGCAUGCCGCCGGGCGCCAUGCCUGCAGGUCGACUCUAGAAAACAUG”, for which the binding signal in assay [4] was 2.43 log2 enrichment (interaction score).
In the case of “GGCUAGAACUAGUGGAUCCCCCGGCGCCCGGCGGCUCGAGCCCGGGUAAGUGUUAAUAGUCUGCAUGCCGCCGGGCGCCAUGCCUGCAGGUCGACUCUAGAAAACAUG”, the binding signal in assay [5] is 3.89 log2 enrichment (interaction score).
With “GGCUAGAACUAGUGGAUCCCCCGGCGCCCGGCGGCUCGAGCCCGGGUAAGUCUAAAUAGUCUGCAUGCCGCCGGGCGCCAUGCCUGCAGGUCGACUCUAGAAAACAUG”, the binding signal in assay [6] was 2.93 log2 enrichment (interaction score).
In the case of “GGCUAGAACUAGUGGAUCCCCCGGCGCCCGGCGGCUCGAGCCCGGGUAAGUGUAAUUAGUCUGCAUGCCGCCGGGCGCCAUGCCUGCAGGUCGACUCUAGAAAACAUG”, the binding signal in [7] was 3.86 log2 enrichment (interaction score).
As for “GGCUAGAACUAGUGGAUCCCCCGGCGCCCGGCGGCUCGAGCCCGGGUAAGUGUAAGUAGUCUGCAUGCCGCCGGGCGCCAUGCCUGCAGGUCGACUCUAGAAAACAUG”, the figures for the binding signal in assay [8] and in assay [9] were 3.31 log2 enrichment (interaction score) and 4.28 log2 enrichment (interaction score), respectively.
With “GGCUAGAACUAGUGGAUCCCCCGGCGCCCGGCGGCUCGAGCCCGGGUAAGUGUGAAUAGUCUGCAUGCCGCCGGGCGCCAUGCCUGCAGGUCGACUCUAGAAAACAUG”, the binding signal was 3.25 log2 enrichment (interaction score) in [10] and 1.03 log2 enrichment (interaction score) in [5].
As to “GGCUAGAACUAGUGGAUCCCCCGGCGCCCGGCGGCUCGAGCCCGGGUAAGUGUCAAUAGUCUGCAUGCCGCCGGGCGCCAUGCCUGCAGGUCGACUCUAGAAAACAUG”, in assay [5], the binding signal is 3.63 log2 enrichment (interaction score).
With “GGCUAGAACUAGUGGAUCCCCCGGCGCCCGGCGGCUCGAGCCCGGGUAAGUGAAAAUAGUCUGCAUGCCGCCGGGCGCCAUGCCUGCAGGUCGACUCUAGAAAACAUG”, the binding signal in [4] was 7.22 log2 enrichment (interaction score).
As for “GGCUAGAACUAGUGGAUCCCCCGGCGCCCGGCGGCUCGAGCCCGGGUAAGUGUAAAUAGUCUGCAUGCCGCCGGGCGCCAUGCCUGCAGGUCGACUCUAGAAAACAUG”, the binding signal is 3.23 log2 enrichment (interaction score) in assay [2], 2.93 log2 enrichment (interaction score) in assay [3] and 2.12 log2 enrichment (interaction score) in [5].
